According to PubChem BioAssay (NCI):
About 79,000 compounds went through this panel and 15% of them were active in at least one assay; those are over-represented in the sample as a whole. The source made the active and inactive calls. Cut-off read from the data, not from the text of the source: active = growth inhibition above about 70%; inactive = the rest.

Key:
[1] = NCI Yeast Anticancer Drug Screen. Data for the rad52 strain (AID 147);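 note: 0% = growth of vehicle-treated control cultures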; settings: S. cerevisiae rad52 mutant growth inhibition, active compounds read high
In short: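 Inhibition of yeast growth, referenced to vehicle controls, was the measured output for a strain with defective DNA damage repair.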

[2] = NCI Yeast Anticancer Drug Screen. Data for the wt1 strain (AID 149);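 note: 0% = growth of vehicle-treated wt1 cultures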; settings: S. cerevisiae wt1 strain (SPY 50644) growth inhibition, active compounds read high
In short: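 The wt1 strain was treated with compounds, and growth was compared with vehicle-treated cultures to give inhibition.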

[3] = NCI Yeast Anticancer Drug Screen. Data for the rad50EPP+ strain (AID 151);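 note: 0% = growth of vehicle-treated control cultures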; settings: S. cerevisiae rad50 mutant strain, active compounds read high
In short: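 Genetically defined yeast (rad50EPP+, DNA damage repair alteration) is grown with compound, and inhibition of growth is expressed relative to vehicle-treated controls.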

[4] = NCI Yeast Anticancer Drug Screen. Data for the mgt1 strain (AID 153); settings: S. cerevisiae mgt1 mutant growth inhibition, active compounds read high
In short: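 In the mgt1 strain, test compounds were added and growth inhibition was determined relative to vehicle-treated controls.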

[5] = NCI Yeast Anticancer Drug Screen. Data for the rad50 strain (AID 155);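 note: 0% = growth of vehicle-only cultures of the same strain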; settings: S. cerevisiae rad50 strain growth inhibition, active compounds read high
In short: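 Cells are treated with compound, grown, and their growth is then scored against vehicle-only cultures of the same repair-deficient yeast strain.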

[6] = NCI Yeast Anticancer Drug Screen. Data for the mec2-1 strain (AID 157); settings: S. cerevisiae mec2-1 strain, active compounds read high
In short: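 Each compound was tested on mec2-1 yeast, a strain altered in DNA damage repair or cell cycle control. Growth inhibition is reported relative to vehicle.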

[7] = NCI Yeast Anticancer Drug Screen. Data for the rad14 strain (AID 159);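 note: 0% = growth of vehicle-treated control cultures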; settings: S. cerevisiae rad14 strain growth inhibition, active compounds read high
In short: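 Readout: yeast growth inhibition, referenced to vehicle-only cultures. Strain bears a defined alteration in DNA damage repair.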

[8] = NCI Yeast Anticancer Drug Screen. Data for the sgs1 mgt1 strain (AID 161);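 note: 0% = growth of cultures given vehicle only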; settings: S. cerevisiae sgs1 mgt1 strain, active compounds read high
In short: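 Test agents were incubated with a DNA-repair-mutant yeast strain. Growth was then read and compared against vehicle-treated controls.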

[9] = NCI Yeast Anticancer Drug Screen. Data for the CLN2oe strain (AID 163);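 note: 0% = growth of vehicle-only control cultures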; settings: S. cerevisiae CLN2oe strain, active compounds read high
In short: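 First, the altered yeast strain was treated with each compound; second, its growth was measured; finally, inhibition was derived by comparison with vehicle controls.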

[10] = NCI Yeast Anticancer Drug Screen. Data for the cln2 rad14 strain (AID 165);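 note: 0% = growth equal to vehicle treated cultures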; settings: S. cerevisiae cln2 rad14 strain, active compounds read high
In short: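 Test compounds were added to cln2 rad14 yeast cultures; inhibition of growth was then determined by comparison with vehicle treatment.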

[11] = NCI Yeast Anticancer Drug Screen. Data for the bub3 strain (AID 167); settings: S. cerevisiae bub3 mutant strain, active compounds read high
In short: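 Part of a panel of yeast mutants defective in DNA damage repair or cell cycle regulation. Each strain is grown with compound, and inhibition is calculated relative to solvent-treated cultures.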

[12] = NCI Yeast Anticancer Drug Screen. Data for the wt2 strain (AID 169);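 note: 0% = growth of vehicle-treated yeast cultures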; settings: S. cerevisiae wt2 strain growth inhibition, active compounds read high
In short: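 The panel's yeast strains carry defined changes in DNA repair or cell cycle genes. Each strain is grown with compound, and growth loss is scored relative to vehicle.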

[13] = NCI Yeast Anticancer Drug Screen. Data for the mlh1 strain (AID 171);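 note: 0% = growth of vehicle-treated control cultures of the same strain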; settings: S. cerevisiae mlh1 strain growth inhibition, active compounds read high
In short: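 Inhibition values reflect reduced yeast growth in the presence of compound, referenced to vehicle controls, using a strain chosen for its alteration in DNA repair or cell cycle control.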

[14] = NCI Yeast Anticancer Drug Screen. Data for the sgs1 strain (AID 173);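 note: 0% = growth of vehicle-only control cultures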; settings: S. cerevisiae sgs1 mutant, active compounds read high
In short: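 Vehicle-treated cultures served as reference for growth inhibition of a yeast strain altered in DNA damage repair or cell cycle control after compound exposure.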

[15] = NCI Yeast Anticancer Drug Screen. Data for the mlh1 rad18 strain (AID 175); settings: S. cerevisiae mlh1 rad18 strain growth inhibition, active compounds read high
In short: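 Inhibition values reflect reduced growth of mutant yeast versus vehicle-treated controls following compound exposure; the mutations affect DNA damage repair.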

[16] = NCI Yeast Anticancer Drug Screen. Data for the rad18 strain (AID 177); settings: S. cerevisiae rad18 mutant growth inhibition, active compounds read high
In short: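 Steps: expose repair-mutant yeast to compound; measure growth; express as inhibition relative to vehicle control.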

[17] = at 5.0 µM (retest, dose inferred, filed as 0.5)
[18] = at 50.0 µM (retest, dose inferred, filed as 5.0)

Measured: growth inhibition

CC[C@@]1(O)C(=O)OCc2c1cc1n(c2=O)Cc2cc3c(N)cccc3nc2-1
inactive: [1]; at 1.2 µM 54% | [2]; at 1.2 µM 22% | [2]; at 3.7 µM 13% | [2]; at 11.0 µM 7% | [2]; at 33.0 µM 8% | [2]; at 100.0 µM -1% | [3]; at 1.2 µM 13% | [3]; at 3.7 µM 30% | [3]; at 11.0 µM 53% | [3]; at 33.0 µM 54% | [3]; at 100.0 µM 52% | [4]; at 1.2 µM 4% | [4]; at 3.7 µM -3% | [4]; at 11.0 µM 9% | [4]; at 33.0 µM 2% | [4]; at 100.0 µM 5% | [6]; at 1.2 µM -7% | [6]; at 3.7 µM -1% | [6]; [17] 2% | [6]; at 11.0 µM 18% | [6]; at 33.0 µM 23% | [6]; [18] 5% | [6]; at 50.0 µM 36.7% | [6]; at 100.0 µM 30% | [7]; at 1.2 µM -20% | [7]; at 3.7 µM -29% | [7]; at 11.0 µM -25% | [7]; at 33.0 µM -24% | [7]; at 100.0 µM -33% | [8]; [17] 1% | [8]; [18] 14% | [8]; at 50.0 µM 19.9% | [9]; at 1.2 µM 25% | [9]; at 3.7 µM 23% | [9]; at 11.0 µM 25% | [9]; at 33.0 µM 22% | [9]; at 100.0 µM 13% | [10]; [17] 35% | [10]; [18] -11% | [10]; at 50.0 µM -8.35% | [11]; at 1.2 µM -28% | [11]; at 3.7 µM -32% | [11]; [17] -1% | [11]; at 11.0 µM -26% | [11]; at 33.0 µM -7% | [11]; [18] 1% | [11]; at 50.0 µM -0.65% | [11]; at 100.0 µM -30% | [12]; at 1.2 µM -16% | [12]; at 3.7 µM -9% | [12]; at 11.0 µM -8% | [12]; at 33.0 µM -3% | [12]; at 100.0 µM -16% | [13]; at 1.2 µM 1% | [13]; at 3.7 µM 6% | [13]; at 11.0 µM 11% | [13]; at 33.0 µM 16% | [13]; at 100.0 µM 2% | [14]; at 1.2 µM 0% | [14]; at 3.7 µM -2% | [14]; at 11.0 µM 5% | [14]; at 33.0 µM 5% | [14]; at 100.0 µM 8% | [15]; [17] -6% | [15]; [18] 1% | [15]; at 50.0 µM 5.1% | [16]; at 1.2 µM -10% | [16]; at 3.7 µM -11% | [16]; at 11.0 µM -13% | [16]; at 33.0 µM -15% | [16]; at 100.0 µM -23%
active: [1]; at 3.7 µM 79% | [1]; at 11.0 µM 85% | [1]; at 33.0 µM 82% | [1]; at 100.0 µM 75% | [5]; at 1.2 µM 70% | [5]; at 3.7 µM 87% | [5]; [17] 81% | [5]; at 11.0 µM 88% | [5]; at 33.0 µM 86% | [5]; [18] 84% | [5]; at 50.0 µM 88% | [5]; at 100.0 µM 83%
